Assay [1] in a line: BET inhibitor-based combinations targeting novel dependencies in MECOM-rearranged (r) AML: SET-2 cell line (AID 2202231). Also: nearly all actives have a fitted effect of over 35% in size.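 As to viability: plate controls were DMSO treated cells for no effect and wells without cells for full effect.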 The note with it: SET-2 AML cells viability, CellTiter-Glo luminescence, 48 h; viability: active compounds read low, concentration not given here. Summed up:
(§1)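 500 cells/well; 11-pt dose curve; 48 h, standard incubator; CellTiter-Glo luminescence after 15 min RT; DMSO/empty-well normalization; AUC plus Z-AUC (mean-centered within each line).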
On the technique in general: In ATP-based viability assays light output follows the ATP content of the culture.

A short description of assay [2]: BET inhibitor-based combinations targeting novel dependencies in MECOM-rearranged (r) AML: OCI-AML3 cell line (AID 2202232). Also: nearly all actives have a fitted effect of over 35% in size.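 As to viability (% of control): plate controls were DMSO vehicle wells for no effect and wells without cells for full effect.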 The note with it: CellTiter-Glo luminescence, 48 h; Potency: OCI-AML3 viability; series mostly up to 46 µM. The method in brief:
as §1

Assay [3] in a line: BET inhibitor-based combinations targeting novel dependencies in MECOM-rearranged (r) AML: MV-4-11 cell line (AID 2202233). Also: nearly all actives have a fitted effect of over 45% in size.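 As to viability, % of control: plate controls were DMSO for no effect and blank wells for full effect.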 The note with it: MV-4-11 AML viability, CellTiter-Glo luminescence, 48 h; series mostly up to 46 µM. Summed up:
(§2)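 Cells were plated at 500 per well and exposed to each drug across an 11-point dose range for 48 hr at standard incubator conditions. Viability was read by CellTiter-Glo luminescence, and activity was expressed as AUC and per-cell-line Z-transformed AUC.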

The nature of assay [4]: BET inhibitor-based combinations targeting novel dependencies in MECOM-rearranged (r) AML: HNT-34 cell line (AID 2202234). Also: nearly all actives have a fitted effect of over 35% in size.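 As to viability (% of control): plate controls were vehicle wells for no effect and cell-free wells for full effect.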 The note with it: HNT-34 AML viability, CellTiter-Glo luminescence, 48 h; series mostly up to 46 µM. The method in brief: as §2
Assay [5] can be described thus: BET inhibitor-based combinations targeting novel dependencies in MECOM-rearranged (r) AML: UCSD-AML1 cell line (AID 2202235). Also: nearly all actives have a fitted effect of over 40% in size.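 As to viability (% of control): plate controls were DMSO vehicle wells for no effect and blank wells for full effect.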 Particulars: UCSD-AML1 AML cells viability, CellTiter-Glo, 48 h; series mostly up to 46 µM. Summed up: as §2
Assay [6] in a line: BET inhibitor-based combinations targeting novel dependencies in MECOM-rearranged (r) AML: AML-191 cell line (AID 2202236; also: nearly all actives have a fitted effect of over 35% in size;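 as to viability (% of control): plate controls were vehicle wells for no effect and wells without cells for full effect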). The note with it: AML-191 viability, CellTiter-Glo luminescence, 48 h; series mostly up to 46 µM. Summed up:
as §1

Assay [7] is described as follows: BET inhibitor-based combinations targeting novel dependencies in MECOM-rearranged (r) AML: AML-194 cell line (AID 2202237; also: nearly all actives have a fitted effect of over 40% in size;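 as to viability (% of control): plate controls were vehicle wells for no effect and wells without cells for full effect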). Particulars: AML-194 (MECOM-r AML) viability, CellTiter-Glo, 48 h; series mostly up to 46 µM. Summed up:
as §1

Structures are written as SMILES. Results filed as inconclusive are left out. A number with no mark means an inactive call. The source made the active and inactive calls. Calls follow the shape of the dose curve; as a rule, active = well fitted curve in the direction sought with a large enough effect; inconclusive = small, poorly fitted or top-dose-only effect, or another doubt; inactive = no such curve, though single readings can be large; an effect the other way counts as inactive or inconclusive.
Potency is read from the fitted curve at half-maximal effect.

In the case of `CC(C)(O)CNc1ncc(-c2ccnc(Nc3ccncc3)n2)c(CC2CC2)n1`, the Potency in assay [1] was 18.6 µM (active); in assay [2], 18.6 µM (active); in assay [3] it was 5.9 µM (active); in assay [4], 9.34 µM (active); in assay [5], 14.8 µM (active); in assay [6], 13.2 µM (active). The Potency in assay [7] is 16.6 µM (active).
`CN1CCN(c2ccc3nc(-c4c(N)c5c(F)cccc5[nH]c4=O)[nH]c3c2)CC1`: the Potency in assay [1] was 4.17 µM (active); in assay [2], 4.68 µM (active); in assay [3], 0.059 µM (active); in assay [4], 0.833 µM (active); in assay [5], 3.32 µM (active); in assay [6], 1.86 µM (active). Also, the Potency in assay [7] was 1.86 µM (active).
A word on the viability: it is a read-out of living cells in per cent, often relative to untreated cells. With `C[C@@H]1[C@H](O)[C@@H](C)/C=C/C=C/C=C/C=C/C=C/C=C/C=C/[C@H](O[C@@H]2O[C@H](C)[C@@H](O)[C@H](N)[C@@H]2O)C[C@@H]2O[C@](O)(C[C@@H](O)C[C@@H](O)[C@H](O)CC[C@@H](O)C[C@@H](O)CC(=O)O[C@H]1C)C[C@H](O)[C@H]2C(=O)O`, the viability in assay [1] was 112%. Also, the Potency result in assay [2], in assay [4], in assay [5], in assay [6] and in assay [7] was “inactive” throughout. In assay [3], the Potency was 23.5 µM (active).
For `CCc1cc2c(c(OCC(F)(F)F)c(C(=O)NC3CCN(C(=O)CO)CC3)n2C)c(=O)n1CC(=O)c1ccccc1`, the viability in assay [1] was 103%. The Potency entry in assay [2], in assay [3], in assay [5], in assay [6] and in assay [7] was “inactive” in each case. The Potency in assay [4] was 16.6 µM (active).
In the case of `CCN(CC)CCNc1ccc(C)c2sc3ccccc3c(=O)c12`, the Potency in assay [1] is 18.6 µM (active); in assay [2], 14.8 µM (active); in assay [3], 7.42 µM (active); in assay [4], 16.6 µM (active); in assay [5] it was 16.6 µM (active); in assay [6], 16.6 µM (active). In assay [7], the Potency is 16.6 µM (active).
For the compound `CCOC(=O)CCNc1cc(N2CCc3ccccc3CC2)nc(-c2ccccn2)n1`, the Potency in assay [1] is 3.72 µM (active); in assay [2], 14.8 µM (active); in assay [3], 8.33 µM (active); in assay [4], 2.35 µM (active); in assay [5] it was 3.32 µM (active); in assay [6] it was 2.95 µM (active). Moreover, the Potency in assay [7] is 2.95 µM (active).
With `C[C@@H]1C(=O)OC2[C@H](O)[C@]34[C@H]5C[C@@H](C(C)(C)C)[C@]36[C@@H](OC(=O)[C@@H]6O)O[C@@]4(C(=O)O5)[C@]21O` (stereo not given in full), in assay [1], the viability was 115%. The Potency entry in assay [2], in assay [3], in assay [4], in assay [5], in assay [6] and in assay [7] was “inactive” each time.
`CCCCCCCCCCCCCCCCCCCCCCO`: the viability in assay [1] was 112%. Moreover, the Potency result in assay [2], in assay [3], in assay [4], in assay [5], in assay [6] and in assay [7] was “inactive” each time.
On to `Cc1cc(I)ccc1Nc1c(C(=O)NOCC2CC2)cc(F)c(F)c1F`, for which the Potency is 20.9 µM (active) in assay [1]; 1.66 µM (active) in assay [2]; 16.6 µM (active) in assay [3]; 14.8 µM (active) in assay [4]; 5.9 µM (active) in assay [5]; 16.6 µM (active) in assay [6]. The Potency in assay [7] is 20.9 µM (active).
As for `COc1cc([C@@H]2c3cc4c(cc3[C@@H](O[C@@H]3O[C@@H]5CO[C@@H](C)O[C@@H]5[C@H](O)[C@@H]3O)[C@H]3COC(=O)[C@H]23)OCO4)cc(OC)c1O`, the Potency in assay [1] was 5.25 µM (active); in assay [2] it was 0.934 µM (active); in assay [3], 0.166 µM (active); in assay [4] it was 1.48 µM (active); in assay [5], 0.833 µM (active); in assay [6], 1.32 µM (active). For the same compound, in assay [7], the Potency is 2.09 µM (active).
`O=C(CCCCCCNC(=O)c1cnc(N(c2ccccc2)c2ccccc2Cl)nc1)NO`: the Potency in assay [1] was 9.34 µM (active); in assay [2] it was 7.42 µM (active); in assay [3], 3.72 µM (active); in assay [4] it was 9.34 µM (active); in assay [5], 9.34 µM (active); in assay [6], 7.42 µM (active). The Potency in assay [7] was 10.5 µM (active).
Regarding `COc1cc2c(cc1OC)CN(CCc1ccc(-n3nnc(-c4cc(OC)c(OC)cc4NC(=O)c4cc(=O)c5ccccc5o4)n3)cc1)CC2`, the viability in assay [1] was 116%. Moreover, the viability (% of control) in assay [2] is 94.2% [at 0.315 µM]; in assay [4] it was 93.8% [at 0.315 µM]; in assay [5] it was 106% [at 0.315 µM]; in assay [6] it was 99.1% [at 0.315 µM]; in assay [7], 95.7% [at 0.315 µM]. Also, the viability, % of control in assay [3] was 93.2% [at 0.315 µM].
As to `CNC1CCCN(c2c(F)cc3c(=O)c(C(=O)O)cn(C4CC4)c3c2OC)C1` (stereo not given), in assay [1], the viability was 112%. In addition, the Potency result in assay [2], in assay [3], in assay [4], in assay [5], in assay [6] and in assay [7] was “inactive” each time.
Regarding `CC(C)OC(=O)[C@H](C)N[P@](=O)(OC[C@H]1O[C@@H](n2ccc(=O)[nH]c2=O)[C@](C)(F)[C@@H]1O)Oc1ccccc1`, the viability in assay [1] is 107%. Besides, the Potency entry in assay [2], in assay [3], in assay [4], in assay [5], in assay [6] and in assay [7] was “inactive” throughout.
For `CC(C)(NS(=O)(=O)c1ccc2c(Cl)cnc(N=C(N)N)c2c1)C(=O)O`, the viability in assay [1] was 117%. Besides, the Potency result in assay [2], in assay [3], in assay [4], in assay [5], in assay [6] and in assay [7] was “inactive” throughout.

The record behind these values is PubChem BioAssay (NCATS).
